Drawing on PubChem BioAssay (EPA / NIEHS), this text covers outcome and AC50 for seven compounds.

Read-out in test [1]: Tissue Factor, F3 (gene 2152)
Kind of test: BSK_CASM3C_TissueFactor: BioMAP Diversity Plus: CASM3C Assay for Tissue Factor Biomarker Activity (AID 2283052).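 Note: cell surface tissue factor protein level read by ELISA.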 The following applies: primary human coronary artery smooth muscle cells; actives raise or lower the signal.

Read-out in test [2]: Interferon-gamma inducible Protein 10 (IP10), CXCL10 (gene 3627)
In words: BSK_hDFCGF_IP10: BioMAP Diversity Plus: hDFCGF Assay for Interferon-gamma inducible Protein 10 (IP10) Biomarker Activity (AID 2283053). As to conditions: primary human foreskin fibroblasts; actives raise or lower the signal. An outline of the steps:
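Primary human foreskin fibroblasts exposed to chemicals for 24 h. IP-10 measured by ELISA; changes fitted bidirectionally against DMSO baseline.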

Read-out in test [3]: Urokinase-type plasminogen activator receptor (uPAR), PLAUR (gene 5329)
In words: BSK_CASM3C_uPAR: BioMAP Diversity Plus: CASM3C Assay for Urokinase-type plasminogen activator receptor (uPAR) Biomarker Activity (AID 2283054).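 Note: cell-surface uPAR protein level quantified by ELISA.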 The following applies: primary human coronary artery smooth muscle cells; actives raise or lower the signal.

Read-out in test [4]: Vascular cell adhesion molecule 1 (VCAM1), VCAM1 (gene 7412)
In words: BSK_CASM3C_VCAM1: BioMAP Diversity Plus: CASM3C Assay for Vascular cell adhesion molecule 1 (VCAM1) Biomarker Activity (AID 2283055).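 Note: VCAM-1 protein level quantified by ELISA on the cells.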 The following applies: primary human coronary artery smooth muscle cells; actives raise or lower the signal.

Read-out in test [5]: Collagen III, COL3A1 (gene 1281)
Kind of test: BSK_hDFCGF_CollagenIII: BioMAP Diversity Plus: hDFCGF Assay for Collagen III Biomarker Activity (AID 2283056). The following applies: primary human foreskin fibroblasts; actives raise or lower the signal. The essentials: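 Cells: human foreskin fibroblasts, primary. Dosing followed by 24 h incubation, then ELISA for collagen III. Both increases and decreases scored relative to DMSO.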

Read-out in test [6]: Interleukin-8 (IL8), CXCL8 (gene 3576)
In words: BSK_hDFCGF_IL8: BioMAP Diversity Plus: hDFCGF Assay for Interleukin-8 (IL8) Biomarker Activity (AID 2283058). The following applies: primary human foreskin fibroblasts; actives raise or lower the signal. The essentials: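 IL-8 levels from compound-treated primary human fibroblasts were read by ELISA at 24 h, with DMSO serving as baseline for bidirectional fitting.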

Test [7] in a line: BSK_hDFCGF_Proliferation: Cell Proliferation Assessment in the BioMAP Diversity Plus: hDFCGF Assay (AID 2283059).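 Note: curves fitted for both rise and fall of signal versus DMSO baseline.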 As to conditions: primary human foreskin fibroblasts. An outline of the steps: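 This proliferation readout used SRB total-protein staining of human foreskin fibroblasts […], normalized to DMSO with bidirectional curve fitting.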
Read-out in test [8]: Macrophage colony-stimulating factor (MCSF), CSF1 (gene 1435)
In words: BSK_hDFCGF_MCSF: BioMAP Diversity Plus: hDFCGF Assay for Macrophage colony-stimulating factor (MCSF) Biomarker Activity (AID 2283060). The following applies: primary human foreskin fibroblasts; actives raise or lower the signal. The essentials: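 M-CSF levels, determined by ELISA, are taken at 24 h after dosing human skin fibroblasts. Responses in either direction are fitted with DMSO serving as the baseline.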

Test [9] can be described thus: BSK_hDFCGF_SRB: Viability Assessment in the BioMAP Diversity Plus: hDFCGF Assay (AID 2283061).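 Note: cells exposed to compound for 24 h before the read.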 As to conditions: primary human foreskin fibroblasts. An outline of the steps:
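Cells were dosed with test chemical, cultured 24 h, fixed with 10% TCA, then stained with 0.1% SRB and read at 560 nm. The fibroblasts were human foreskin primary cells, and DMSO served as baseline.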

Read-out in test [10]: TIMP metallopeptidase inhibitor 1 (TIMP1), TIMP1 (gene 7076)
In words: BSK_hDFCGF_TIMP1: BioMAP Diversity Plus: hDFCGF Assay for TIMP metallopeptidase inhibitor 1 (TIMP1) Biomarker Activity (AID 2283062). The following applies: primary human foreskin fibroblasts; actives raise or lower the signal. An outline of the steps: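 Fibroblasts from human foreskin are treated with test chemical and harvested at 24 h. TIMP-1 is quantified by ELISA, and gain or loss of signal is scored against DMSO.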

Read-out in test [11]: Monokine induced gamma interferon (MIG), CXCL9 (gene 4283)
In words: BSK_hDFCGF_MIG: BioMAP Diversity Plus: hDFCGF Assay for Monokine induced gamma interferon (MIG) Biomarker Activity (AID 2283063). As to conditions: primary human foreskin fibroblasts; actives raise or lower the signal. The essentials: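 MIG signal, determined by ELISA, reflects 24 h chemical exposure of human skin primary fibroblasts. DMSO serves as negative control and baseline.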

Read-out in test [12]: Matrix Metallopeptidase 1 (MMP1), MMP1 (gene 4312)
Kind of test: BSK_hDFCGF_MMP1: BioMAP Diversity Plus: hDFCGF Assay for Matrix Metallopeptidase 1 (MMP1) Biomarker Activity (AID 2283064). As to conditions: primary human foreskin fibroblasts; actives raise or lower the signal. An outline of the steps: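 Primary human foreskin fibroblasts exposed to chemicals for 24 h; MMP1 measured by ELISA. Cytotoxicity tracked by SRB staining in parallel cultures; bidirectional fit relative to DMSO.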

Read-out in test [13]: Vascular cell adhesion molecule 1 (VCAM1), VCAM1 (gene 7412)
In words: BSK_hDFCGF_VCAM1: BioMAP Diversity Plus: hDFCGF Assay for Vascular cell adhesion molecule 1 (VCAM1) Biomarker Activity (AID 2283065).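 For AC50: VCAM-1 protein level quantified by ELISA after 24 h chemical exposure.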 As to conditions: primary human foreskin fibroblasts; actives raise or lower the signal. An outline of the steps: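 Cells are dosed, cultured for 24 h, then VCAM-1 is quantified by ELISA; signal increases and decreases are both fitted relative to DMSO.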

Read-out in test [14]: Plasminogen activator inhibitor-1 (PAI1), SERPINE1 (gene 5054)
Kind of test: BSK_hDFCGF_PAI1: BioMAP Diversity Plus: hDFCGF Assay for Plasminogen activator inhibitor-1 (PAI1) Biomarker Activity (AID 2283066). As to conditions: primary human foreskin fibroblasts; actives raise or lower the signal. An outline of the steps:
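Human foreskin fibroblast primary cells, 24 h chemical exposure; PAI-1 measured by ELISA. Bidirectional fitting relative to DMSO; parallel cultures stained with SRB for total protein to flag overt cytotoxicity.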

Read-out in test [15]: Intercellular Adhesion Molecule 1 (ICAM1), ICAM1 (gene 3383)
In words: BSK_KF3CT_ICAM1: BioMAP Diversity Plus: KF3CT Assay for Intercellular Adhesion Molecule 1 (ICAM1) Biomarker Activity (AID 2283067). The following applies: primary human keratinocytes with fibroblasts; actives raise or lower the signal. The essentials:
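Dose the keratinocyte/fibroblast co-culture, wait 24 h, measure ICAM-1 by ELISA, then fit increases or decreases against DMSO. Cytotoxicity is checked in parallel cultures by SRB total-protein staining.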

Read-out in test [16]: Interferon-gamma inducible Protein 10 (IP10), CXCL10 (gene 3627)
Kind of test: BSK_KF3CT_IP10: BioMAP Diversity Plus: KF3CT Assay for Interferon-gamma inducible Protein 10 (IP10) Biomarker Activity (AID 2283068). As to conditions: primary human keratinocytes with fibroblasts; actives raise or lower the signal. The essentials: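 Signal is secreted/surface IP-10 by ELISA in a human primary skin co-culture of keratinocytes and foreskin fibroblasts, taken 24 h post-dosing; DMSO served as negative control.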

Test [17] is described as follows: BSK_KF3CT_SRB: Viability Assessment in the BioMAP Diversity Plus: KF3CT Assay (AID 2283069).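 Note: total protein by sulforhodamine B staining as a cytotoxicity measure; fitted for both signal gain and loss against DMSO baseline.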 The following applies: primary human keratinocytes with fibroblasts. An outline of the steps:
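Human keratinocyte and foreskin fibroblast co-culture exposed to chemical for 24 h. Total protein measured in parallel cultures by 0.1% sulforhodamine B staining after 10% TCA fixation, read at 560 nm; bidirectional fit relative to DMSO.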

Read-out in test [18]: Interleukin-1 alpha (IL1a), IL1A (gene 3552)
Kind of test: BSK_KF3CT_IL1a: BioMAP Diversity Plus: KF3CT Assay for Interleukin-1 alpha (IL1a) Biomarker Activity (AID 2283070). As to conditions: primary human keratinocytes with fibroblasts; actives raise or lower the signal. An outline of the steps:
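Primary human keratinocyte plus foreskin fibroblast co-culture, dosed and measured at 24 h in 96-well plates. IL-1a level quantified by ELISA; bidirectional fit relative to DMSO.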

Read-out in test [19]: TIMP metallopeptidase inhibitor 2 (TIMP2), TIMP2 (gene 7077)
In words: BSK_KF3CT_TIMP2: BioMAP Diversity Plus: KF3CT Assay for TIMP metallopeptidase inhibitor 2 (TIMP2) Biomarker Activity (AID 2283071). As to conditions: primary human keratinocytes with fibroblasts; actives raise or lower the signal. The essentials: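 Co-culture of human primary keratinocytes and foreskin fibroblasts, measured 24 h after chemical dosing. TIMP-2 quantified by ELISA and fitted in both directions relative to DMSO. Cytotoxicity checked in parallel cultures by SRB total-protein staining.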

Calls of active or inactive are those of the source. Rule for the calls: active = hit-call score of the fitted dose curve at least 0.9, where 1 is the maximum; inactive = score below 0.9.

For the compound `CC(CO)OC(C)CO` (configuration not stated) (tested in a mixture with another compound), the outcome in [1], in [2], in test [3], in [4], in test [5] and in [6] was inactive. The result in test [7], in test [8], in test [9], in test [10], in [11] and in [12] was inactive. Besides, the result in test [13], in test [14], in test [15], in test [16], in test [17] and in [18] was inactive. For the same compound, the outcome in [19] was inactive.

For the compound `O=c1[nH]cc(F)c(=O)[nH]1`, the outcome in [1], in test [2], in test [3], in test [4], in test [5] and in test [6] was inactive. Besides, the outcome in test [8], in [9], in test [10], in test [11], in test [12] and in test [13] was inactive. Moreover, the outcome in [14], in [15], in test [16], in [17], in test [18] and in test [19] was inactive.

`COCCOC[C@H](CC1(C(=O)NC2CCC(C(=O)O)CC2)CCCC1)C(=O)Oc1ccc2c(c1)CCC2` (some centres not stated): the result in [1], in test [2], in test [3], in test [4], in test [5] and in test [6] was inactive. Further, the outcome in test [8], in [9], in test [10], in test [11], in [12] and in test [13] was inactive. Further, the outcome in [14], in test [15], in [16], in test [17] and in [18] was inactive.

What is called AC50 is the concentration giving half of the maximal activity seen. Consider `O=c1c(O)c(-c2ccc(O)c(O)c2)oc2cc(O)cc(O)c12`, for which the AC50 in test [1] was 4.13 µM (active); in test [2] it was 20 µM (active); in test [3], 6.66 µM (active); in [8] it was 7.26 µM (active); in test [9], 12.2 µM (active); in [11], 7.18 µM (active). Further, the AC50 is 17.6 µM (active) in test [16], 14.2 µM (active) in test [17], 7.22 µM (active) in test [18] and 20 µM (active) in test [19]. Further, the result in test [4], in [5], in test [6], in test [10], in [12] and in [13] was inactive. For the same compound, the outcome in test [14] was inactive.

As to `CCCCCCCCCCCC(=O)OC`, the outcome in [1], in test [2], in test [3], in [4], in test [5] and in test [6] was inactive. Besides, the outcome in test [8], in test [9], in test [10], in test [11], in test [12] and in test [13] was inactive. Further, the result in test [14], in test [15], in [16], in test [17], in [18] and in test [19] was inactive. The AC50 in [7] was 28.9 µM (active).

For the compound `Oc1ccc2ccccc2c1N=Nc1ccccc1`, the outcome in [1], in [2], in test [3], in test [4], in test [5] and in test [6] was inactive. The outcome in test [8], in test [9], in [10], in test [11], in test [12] and in test [13] was inactive. For the same compound, the result in test [15], in [16], in test [17] and in test [18] was inactive. For the same compound, the values for the AC50 in [14] and in test [19] were 0.855 µM (active) and 3.97 µM (active), respectively.

For the compound `Nc1ccccc1N`, the outcome in test [1], in test [2], in test [3], in test [5], in [6] and in test [8] was inactive. Besides, the outcome in [9], in [10], in [11], in test [12], in test [14] and in test [15] was inactive. For the same compound, the result in [16], in test [17], in test [18] and in test [19] was inactive. Moreover, the concentration at half-maximal activity (AC50) in test [4] is 4.05 µM (active); in test [7] it was 16 µM (active); in [13] it was 6.75 µM (active).
